Experimental findings from ChEMBL document CHEMBL3988442, “University of Dundee, Small-Polar-MMV Screening Library” (2021) are described below.

Common to all, as to design: scale not given: direction of the effect not stated beside the values
Test [1] has as its target Protein translocase subunit SecA (Escherichia coli (strain K12)) (UniProt P10408). Put plainly: Assay to Identify E. coli SecA ATPase Inhibitors. Conditions: 30 µM. The class given is functional.
Test [2] has as its target T1, Ubiquitin-activating enzyme e1, putative (Leishmania donovani (strain BPK282A1)) (UniProt E9BSI1).
T1 sequence (whole entry): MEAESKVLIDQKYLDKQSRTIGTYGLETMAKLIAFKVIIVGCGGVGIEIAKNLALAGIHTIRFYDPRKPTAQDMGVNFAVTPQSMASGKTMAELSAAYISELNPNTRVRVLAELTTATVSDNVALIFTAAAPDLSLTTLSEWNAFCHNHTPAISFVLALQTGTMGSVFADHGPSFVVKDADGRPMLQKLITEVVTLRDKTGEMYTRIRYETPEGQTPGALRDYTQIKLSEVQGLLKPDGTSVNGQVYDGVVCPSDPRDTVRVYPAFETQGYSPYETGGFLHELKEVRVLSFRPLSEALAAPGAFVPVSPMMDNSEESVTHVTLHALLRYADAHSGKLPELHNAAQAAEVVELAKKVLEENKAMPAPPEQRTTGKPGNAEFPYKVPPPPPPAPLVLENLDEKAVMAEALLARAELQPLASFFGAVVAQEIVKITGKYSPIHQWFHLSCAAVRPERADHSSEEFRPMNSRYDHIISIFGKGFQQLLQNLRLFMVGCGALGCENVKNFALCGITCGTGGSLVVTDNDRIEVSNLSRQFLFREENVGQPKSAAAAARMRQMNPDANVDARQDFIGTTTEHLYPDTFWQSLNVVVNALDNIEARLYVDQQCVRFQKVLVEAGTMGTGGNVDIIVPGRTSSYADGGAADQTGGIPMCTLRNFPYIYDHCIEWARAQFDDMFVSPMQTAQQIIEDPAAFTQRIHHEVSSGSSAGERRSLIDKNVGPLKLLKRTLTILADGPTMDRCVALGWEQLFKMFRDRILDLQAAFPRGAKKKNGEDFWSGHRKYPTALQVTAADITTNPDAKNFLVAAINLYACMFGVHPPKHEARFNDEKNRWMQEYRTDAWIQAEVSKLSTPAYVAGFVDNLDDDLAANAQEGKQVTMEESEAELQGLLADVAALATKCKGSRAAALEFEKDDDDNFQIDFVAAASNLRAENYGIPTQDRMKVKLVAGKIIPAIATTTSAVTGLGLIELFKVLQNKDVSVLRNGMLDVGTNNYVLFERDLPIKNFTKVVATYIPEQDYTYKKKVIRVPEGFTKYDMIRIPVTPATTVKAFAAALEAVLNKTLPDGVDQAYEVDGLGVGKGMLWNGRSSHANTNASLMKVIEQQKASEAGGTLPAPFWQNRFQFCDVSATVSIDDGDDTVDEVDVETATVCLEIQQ
Description: Leishmania donovani Ubiquitin Activating Enzyme (LdE1). The note with it: 30 µM. Type of test: functional.

Test [3] addresses AMP-activated protein kinase, AMPK (Homo sapiens) (UniProt P54646+O43741+P54619+Q9UGJ0+Q9Y478+Q13131+Q9UGI9). Description: AMP-dependent Kinase enzyme assay. An in vitro enzyme assay that detects ADP turnover that is directly proportional to AMPK activity. This uses naive AMPK that is activated during the assay with MK-8722. The note with it: 30 µM. Type of test: functional.
Test [4] has as its target Sialic acid-binding Ig-like lectin 9 (Homo sapiens) (UniProt Q9Y336). Put plainly: Hs-Siglec9 ALPHAscreen SOP 20170721. Conditions: 10 µM. (In general: Alpha assays give light when donor and acceptor beads are brought close together.)
A further test concerns Trypanosoma cruzi. Description: Trypanosoma cruzi phosphomannomutase and mannose-1-phosphate guanylyltransferase assay. Type of test: functional. Conditions: 10 µM.
Test [5] addresses T2, Arginase-2, mitochondrial (Homo sapiens) (UniProt P78540).
T2 sequence (whole entry): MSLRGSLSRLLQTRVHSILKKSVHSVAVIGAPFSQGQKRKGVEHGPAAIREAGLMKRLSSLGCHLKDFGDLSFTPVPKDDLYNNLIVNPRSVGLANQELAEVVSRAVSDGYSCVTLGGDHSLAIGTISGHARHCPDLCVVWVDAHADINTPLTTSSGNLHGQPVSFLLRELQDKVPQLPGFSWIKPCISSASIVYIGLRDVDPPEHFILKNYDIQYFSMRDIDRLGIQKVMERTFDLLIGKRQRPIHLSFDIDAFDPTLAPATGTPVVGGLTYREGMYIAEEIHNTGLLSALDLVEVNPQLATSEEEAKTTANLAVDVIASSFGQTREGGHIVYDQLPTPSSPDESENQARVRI
Description: in vitro enzyme assay to detect the production of urea directly proportional to the activity of Arginase II. Further: in the data most compounds retested in dose-response had high values. The class given is functional. Conditions: 33.3 µM.

The target in test [6] is T3, Proteasome subunit beta (Trypanosoma cruzi) (UniProt O96673).
T3 sequence (whole entry): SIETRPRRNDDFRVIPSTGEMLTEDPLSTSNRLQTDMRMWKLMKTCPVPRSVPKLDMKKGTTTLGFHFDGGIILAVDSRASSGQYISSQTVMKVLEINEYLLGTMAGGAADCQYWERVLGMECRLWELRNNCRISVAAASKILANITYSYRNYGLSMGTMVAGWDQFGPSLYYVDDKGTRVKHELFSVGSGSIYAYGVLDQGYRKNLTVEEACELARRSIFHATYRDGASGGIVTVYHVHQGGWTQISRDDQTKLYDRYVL
Put plainly: Trypanosoma cruzi proteasome chymotrypsin-like activity (TcProtChymo) assay. Further: in the data most compounds retested in dose-response had high values. Conditions: 9.37 µM. Type of test: functional.

A further test is filed under the species Homo sapiens. Description: To identify inhibition of the IFN signalling (Jak-Stat) pathway via expression of an eGFP reporter gene under the control of an IFN-stimulated response element (ISRE) containing MxA promoter. The class given is functional. The note with it: 30 µM. Background: In a reporter assay the amount or activity of a reporter protein is the signal.

Test [7] concerns the target T4, Tyrosyl-tRNA synthetase, putative (Trypanosoma cruzi (strain CL Brener)) (UniProt Q4DSP6).
T4 sequence (whole entry): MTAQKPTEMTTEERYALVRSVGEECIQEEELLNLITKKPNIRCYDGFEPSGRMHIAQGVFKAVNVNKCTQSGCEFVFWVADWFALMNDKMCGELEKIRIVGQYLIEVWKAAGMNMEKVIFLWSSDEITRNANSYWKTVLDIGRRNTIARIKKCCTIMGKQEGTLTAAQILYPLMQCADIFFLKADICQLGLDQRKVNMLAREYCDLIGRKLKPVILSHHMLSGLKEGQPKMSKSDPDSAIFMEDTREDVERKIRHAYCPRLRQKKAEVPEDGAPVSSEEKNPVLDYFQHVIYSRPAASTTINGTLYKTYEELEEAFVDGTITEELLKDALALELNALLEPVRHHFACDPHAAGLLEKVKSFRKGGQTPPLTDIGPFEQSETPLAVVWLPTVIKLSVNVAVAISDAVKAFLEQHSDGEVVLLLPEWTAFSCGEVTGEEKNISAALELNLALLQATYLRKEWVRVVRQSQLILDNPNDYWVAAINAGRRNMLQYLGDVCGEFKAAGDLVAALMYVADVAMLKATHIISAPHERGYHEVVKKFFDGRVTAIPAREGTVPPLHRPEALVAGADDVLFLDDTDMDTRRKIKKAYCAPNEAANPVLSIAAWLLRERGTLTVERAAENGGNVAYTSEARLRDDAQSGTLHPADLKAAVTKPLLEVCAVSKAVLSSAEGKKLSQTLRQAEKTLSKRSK
Put plainly: Trypanosoma cruzi tyrosyl tRNA synthetase (TcYRS) _High Tyrosine SOP. Further: in the data most compounds retested in dose-response had high values. The class given is functional. Conditions: 30 µM.

The target in test [8] is T4, Tyrosyl-tRNA synthetase, putative (Trypanosoma cruzi (strain CL Brener)). Put plainly: Trypanosoma cruzi tyrosyl tRNA synthetase (TcYRS) SOP. Conditions: 30 µM. Type of test: functional.
Test [9] addresses Chromo domain-containing protein 1 (Saccharomyces cerevisiae (strain ATCC 204508 / S288c) (Baker's yeast)) (UniProt P32657). Put plainly: ScCHD-1 Enzyme Inhibition Assay. Further: in the data most compounds retested in dose-response had high values. Type of test: functional. The note with it: 30 µM.

For some of these results: Entries with a potency or affinity are not part of this list.

Sequence of Chromo domain-containing protein 1 (Saccharomyces cerevisiae (strain ATCC 204508 / S288c) (Baker's yeast)) (P32657 whole entry, the tested form may be a part): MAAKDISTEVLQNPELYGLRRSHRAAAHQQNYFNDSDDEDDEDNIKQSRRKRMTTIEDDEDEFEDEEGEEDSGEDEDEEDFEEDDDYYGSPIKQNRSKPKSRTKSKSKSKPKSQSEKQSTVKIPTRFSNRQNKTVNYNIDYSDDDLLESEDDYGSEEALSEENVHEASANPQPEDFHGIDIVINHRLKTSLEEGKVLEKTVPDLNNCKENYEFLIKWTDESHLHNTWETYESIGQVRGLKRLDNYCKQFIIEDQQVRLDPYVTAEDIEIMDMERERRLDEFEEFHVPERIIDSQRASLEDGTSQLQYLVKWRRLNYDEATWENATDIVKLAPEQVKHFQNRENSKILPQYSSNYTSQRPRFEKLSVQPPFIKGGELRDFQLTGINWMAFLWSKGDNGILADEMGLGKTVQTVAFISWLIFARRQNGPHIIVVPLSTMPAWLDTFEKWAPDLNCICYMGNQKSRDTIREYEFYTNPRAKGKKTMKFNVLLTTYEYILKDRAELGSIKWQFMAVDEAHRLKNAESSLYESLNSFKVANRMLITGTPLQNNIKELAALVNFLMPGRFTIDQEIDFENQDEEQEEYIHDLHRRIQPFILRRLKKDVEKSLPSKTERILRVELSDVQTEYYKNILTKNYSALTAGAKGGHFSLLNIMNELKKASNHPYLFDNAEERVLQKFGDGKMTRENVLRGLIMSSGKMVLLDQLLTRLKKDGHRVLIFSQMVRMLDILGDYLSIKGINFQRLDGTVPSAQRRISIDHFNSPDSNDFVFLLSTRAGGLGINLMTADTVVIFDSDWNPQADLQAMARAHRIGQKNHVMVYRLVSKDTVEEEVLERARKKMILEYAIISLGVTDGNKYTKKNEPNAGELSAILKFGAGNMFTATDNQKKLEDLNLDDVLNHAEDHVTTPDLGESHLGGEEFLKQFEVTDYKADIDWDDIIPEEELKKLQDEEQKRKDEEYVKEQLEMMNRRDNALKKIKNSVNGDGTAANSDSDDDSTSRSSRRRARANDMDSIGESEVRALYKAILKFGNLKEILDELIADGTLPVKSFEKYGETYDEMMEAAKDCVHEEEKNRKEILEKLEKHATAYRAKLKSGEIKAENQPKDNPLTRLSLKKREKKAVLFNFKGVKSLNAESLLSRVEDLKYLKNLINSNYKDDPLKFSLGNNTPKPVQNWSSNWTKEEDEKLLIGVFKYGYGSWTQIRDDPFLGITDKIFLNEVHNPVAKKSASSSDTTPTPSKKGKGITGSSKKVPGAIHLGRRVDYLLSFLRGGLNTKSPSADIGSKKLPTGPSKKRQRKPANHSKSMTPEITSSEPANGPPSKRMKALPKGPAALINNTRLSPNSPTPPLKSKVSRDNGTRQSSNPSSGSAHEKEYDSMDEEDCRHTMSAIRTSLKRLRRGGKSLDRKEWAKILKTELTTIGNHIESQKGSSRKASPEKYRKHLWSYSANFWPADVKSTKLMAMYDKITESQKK
Sequence of Sialic acid-binding Ig-like lectin 9 (Homo sapiens) (Q9Y336 whole entry): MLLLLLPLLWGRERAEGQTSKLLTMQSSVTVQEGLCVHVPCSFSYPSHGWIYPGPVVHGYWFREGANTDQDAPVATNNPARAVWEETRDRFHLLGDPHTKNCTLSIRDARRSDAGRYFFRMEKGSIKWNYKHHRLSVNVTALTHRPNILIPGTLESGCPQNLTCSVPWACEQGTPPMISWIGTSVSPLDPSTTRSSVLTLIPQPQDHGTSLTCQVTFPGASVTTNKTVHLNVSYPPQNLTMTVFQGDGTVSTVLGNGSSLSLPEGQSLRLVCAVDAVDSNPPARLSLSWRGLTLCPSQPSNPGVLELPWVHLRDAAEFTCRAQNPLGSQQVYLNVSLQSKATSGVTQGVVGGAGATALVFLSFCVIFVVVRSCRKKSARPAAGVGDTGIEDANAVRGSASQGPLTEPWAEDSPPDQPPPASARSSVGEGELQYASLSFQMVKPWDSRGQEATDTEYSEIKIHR
Sequence of Protein translocase subunit SecA (Escherichia coli (strain K12)) (P10408 whole entry): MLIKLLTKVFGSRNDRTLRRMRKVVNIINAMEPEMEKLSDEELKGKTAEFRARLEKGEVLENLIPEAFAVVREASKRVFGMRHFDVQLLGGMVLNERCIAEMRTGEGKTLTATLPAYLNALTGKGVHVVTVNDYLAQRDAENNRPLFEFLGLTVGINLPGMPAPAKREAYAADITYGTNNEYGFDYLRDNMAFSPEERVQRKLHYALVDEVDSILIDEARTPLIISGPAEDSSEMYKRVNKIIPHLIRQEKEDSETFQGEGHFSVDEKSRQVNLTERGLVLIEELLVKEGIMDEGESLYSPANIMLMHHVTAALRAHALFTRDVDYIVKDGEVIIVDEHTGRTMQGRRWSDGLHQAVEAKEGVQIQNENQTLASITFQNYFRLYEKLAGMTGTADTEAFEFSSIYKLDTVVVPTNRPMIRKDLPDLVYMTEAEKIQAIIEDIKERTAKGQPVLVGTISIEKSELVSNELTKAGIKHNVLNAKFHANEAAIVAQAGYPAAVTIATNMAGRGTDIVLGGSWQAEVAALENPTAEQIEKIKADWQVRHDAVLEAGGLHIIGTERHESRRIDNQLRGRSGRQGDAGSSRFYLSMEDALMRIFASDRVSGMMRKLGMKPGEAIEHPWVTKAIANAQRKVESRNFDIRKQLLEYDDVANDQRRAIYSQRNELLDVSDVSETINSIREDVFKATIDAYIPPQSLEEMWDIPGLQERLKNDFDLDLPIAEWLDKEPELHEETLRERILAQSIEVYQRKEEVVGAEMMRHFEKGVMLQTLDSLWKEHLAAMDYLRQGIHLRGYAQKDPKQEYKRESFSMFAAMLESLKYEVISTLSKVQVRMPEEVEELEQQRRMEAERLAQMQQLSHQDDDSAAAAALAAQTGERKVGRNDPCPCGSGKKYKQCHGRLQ

Take `Cc1ccc(C)c(C(=O)CN2C(=O)c3ccccc3CS2(=O)=O)c1`: the Percent Effect was -0.543% in test [1]; -2.7% in [2]; -3.5% in test [3]; 9.17% in test [4]; 5.79% with Trypanosoma cruzi; 0% in [5]. The Percent Effect in test [6] is 18.1%; in the test filed under Homo sapiens, 12%; in [7], -36.5%; in test [8], -41.5%; in test [9] it was 22.1%.
Regarding `Cc1nccc(-c2cccc(NCC(=O)N3CCc4sccc4C3)c2)n1`, the Percent Effect in test [1] is -1.56%; in test [2], 2.63%; in test [3], 49.8%; in test [4], -3.82%; with Trypanosoma cruzi, 4.76%; in test [5] it was -1.8%. The Percent Effect in [6] was 6.68%; in the test filed under Homo sapiens it was -23.6%; in [7], 11.3%; in test [8] it was 30.9%; in test [9] it was -8.23%.
With `CS(=O)(=O)NCC1CCCN(C(=O)Nc2ccccc2Cl)C1` (stereo unspecified), the Percent Effect in test [1] was -1.65%; in test [2], 13.2%; in test [3], 8.6%; in [4], 0.518%; in the test with Trypanosoma cruzi, 1.66%; in [5], -5.92%. In addition, the Percent Effect was 15.2% in [6]; 29.4% in the test filed under Homo sapiens; 7.45% in [7]; 18.2% in test [8]; -7.52% in test [9].
With `O=C(Nc1cc(F)ccc1OCC1CCCO1)c1ccccn1` (stereo unspecified), the Percent Effect was -2.56% in [1]; 2.6% in test [2]; 23.7% in test [3]; 12.2% in [4]; 3.04% in the test with Trypanosoma cruzi; 3.16% in test [5]. Further, the Percent Effect in test [6] is 0.242%; in the test filed under Homo sapiens it was 2.47%; in test [7], 2.86%; in test [8], 9.41%; in test [9], -15.1%.
Consider `Cc1nc(C)n(CC2CCCN(c3ncnc4c3CCC4)C2)n1` (stereo unspecified), for which the Percent Effect in test [1] was -4.39%; in test [2], 0%; in test [3], 0.226%; in test [4], -3.72%; in the test on Trypanosoma cruzi, -4.25%; in [5], -2.81%. For the same molecule, the Percent Effect in [6] was -2.88%; in the test filed under Homo sapiens, 64.3%; in test [7] it was -2.46%; in [8], -8.64%; in test [9], 4.82%.
For `COc1ccc(CN2CCn3cc(Cn4cccn4)nc3C2)cc1`, the Percent Effect is -0.217% in [1]; 5.2% in [2]; 5.77% in [3]; -3.88% in [4]; -5.03% with Trypanosoma cruzi; -3.23% in test [5]. Besides, the Percent Effect is 9.4% in test [6]; -15% in the test filed under Homo sapiens; 5.29% in test [7]; -8.97% in [8]; -4.7% in [9].
For the molecule `CN(CCC#N)C(=O)CN1CCCC1c1ccsc1` (stereo unspecified), the Percent Effect was -7.51% in test [1]; 0% in test [2]; -7.58% in test [3]; 1.78% in test [4]; -3.62% in the test on Trypanosoma cruzi; 0.924% in [5]. Besides, the Percent Effect in test [6] was -1.26%; in the test filed under Homo sapiens, 11.9%; in [7], -2.97%; in [8], -1.22%; in test [9] it was 7.91%.
Regarding `Cc1ccc(C(=O)NCCS(C)(=O)=O)c(=O)[nH]1`, the Percent Effect in [1] is -3.94%; in [2] it was 16.2%; in test [3], -7.64%; in test [4], -5.87%; in the test with Trypanosoma cruzi it was 4.88%; in test [5], 10.4%. Also, the Percent Effect in test [6] was 16.1%; in the test filed under Homo sapiens it was 7.03%; in [7], 9.9%; in test [8], 15.8%; in test [9] it was -5.72%.
In the case of `NC(=O)C1CN(C(=O)Nc2ccccc2-c2cccs2)CCO1` (stereo unspecified), the Percent Effect in test [1] was -6.75%; in test [2] it was 18.9%; in test [3] it was -3.93%; in test [4], 20.2%; in the test on Trypanosoma cruzi, 5.66%; in test [5], -2.4%. Also, the Percent Effect in test [6] is -3.23%; in the test listed under Homo sapiens it was 6.89%; in [7], 2.97%; in test [8] it was 18.3%; in test [9], -6.91%.
`CN(Cc1nccn1CC(F)(F)F)C(=O)c1ccc(F)cc1F`: the Percent Effect was -4.89% in [1]; 5.26% in test [2]; 5.36% in test [3]; 6.23% in [4]; -5.16% in the test with Trypanosoma cruzi; -5.92% in [5]. Besides, the Percent Effect in [6] is 12.8%; in the test listed under Homo sapiens it was -12.9%; in [7], 6.38%; in [8] it was 7.79%; in test [9], 3.79%.
As for `Cc1ccc2c(n1)N(C)CCN(C(=O)C1CC1)C2`, the Percent Effect was 1.38% in test [1]; 8% in [2]; 0.651% in test [3]; 2.31% in test [4]; -8.69% with Trypanosoma cruzi; -54.3% in test [5]. Besides, the Percent Effect is 7.69% in test [6]; 12.1% in the test filed under Homo sapiens; 2.08% in test [7]; 17.5% in test [8]; -6.8% in test [9].
